# The full data set covers some 7,900 targets. This sample favours those with a hit. About 0.6% of all pairs of compound and target were hits. Unmarked numbers belong to inactive results.
# Experiments:
# Assay in all cases: log2 fold change, soluble protein after heating vs DMSO (PISA); higher = thermal stabilisation; K562 cells, 10 uM, 30 min; active = over 0.2 and 3.5 SD of the protein, either way, in both replicates (recomputed)
# [1] = compound: C1=CC=C(C=C1)[C@H](COC2=CC3=C(C=C2)NC(=O)N3)NC(=O)C4=CC=CN(C4=O)CC5=CC(=C(C=C5)F)F
# How it was run: (§1)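 Quantification of soluble protein used TMTpro 16plex LC-MS/MS, with channel sums equalised. Samples were the supernatant after 21,000xg for 90 min of pooled aliquots from K562 cells (2×10^6 cells/mL) treated with 10 μM compound for 30 min, heated for 3 min over 48°C-58°C, and extracted in PBS with 0.5% NP-40 at 4°C. Values, from duplicates, describe thermal stability against control samples on a log2 fold-change scale.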
# [2] = compound: CC1=C(SC2=C1C(=N[C@H](C3=NN=C(N32)C)CC(=O)N)C4=CC=C(C=C4)Cl)C
# How it was run: as §1
# [3] = compound: c1ccc([C@@H]2C[C@H]2NC2CCNCC2)cc1
# How it was run: as §1
# [4] = compound: CC1=C2C(=CC=C1)N=C(N(C2=O)C3=CC=CC=C3C)CN4C=NC5=C(N=CN=C54)N
# How it was run: as §1
# [5] = compound: Cc1sc2c(c1C)C(c1ccc(Cl)cc1)=N[C@@H](CC(=O)OC(C)(C)C)c1nnc(C)n1-2
# How it was run: as §1
# Chain of UniProt Q14671 (Q14671 whole entry, looked up): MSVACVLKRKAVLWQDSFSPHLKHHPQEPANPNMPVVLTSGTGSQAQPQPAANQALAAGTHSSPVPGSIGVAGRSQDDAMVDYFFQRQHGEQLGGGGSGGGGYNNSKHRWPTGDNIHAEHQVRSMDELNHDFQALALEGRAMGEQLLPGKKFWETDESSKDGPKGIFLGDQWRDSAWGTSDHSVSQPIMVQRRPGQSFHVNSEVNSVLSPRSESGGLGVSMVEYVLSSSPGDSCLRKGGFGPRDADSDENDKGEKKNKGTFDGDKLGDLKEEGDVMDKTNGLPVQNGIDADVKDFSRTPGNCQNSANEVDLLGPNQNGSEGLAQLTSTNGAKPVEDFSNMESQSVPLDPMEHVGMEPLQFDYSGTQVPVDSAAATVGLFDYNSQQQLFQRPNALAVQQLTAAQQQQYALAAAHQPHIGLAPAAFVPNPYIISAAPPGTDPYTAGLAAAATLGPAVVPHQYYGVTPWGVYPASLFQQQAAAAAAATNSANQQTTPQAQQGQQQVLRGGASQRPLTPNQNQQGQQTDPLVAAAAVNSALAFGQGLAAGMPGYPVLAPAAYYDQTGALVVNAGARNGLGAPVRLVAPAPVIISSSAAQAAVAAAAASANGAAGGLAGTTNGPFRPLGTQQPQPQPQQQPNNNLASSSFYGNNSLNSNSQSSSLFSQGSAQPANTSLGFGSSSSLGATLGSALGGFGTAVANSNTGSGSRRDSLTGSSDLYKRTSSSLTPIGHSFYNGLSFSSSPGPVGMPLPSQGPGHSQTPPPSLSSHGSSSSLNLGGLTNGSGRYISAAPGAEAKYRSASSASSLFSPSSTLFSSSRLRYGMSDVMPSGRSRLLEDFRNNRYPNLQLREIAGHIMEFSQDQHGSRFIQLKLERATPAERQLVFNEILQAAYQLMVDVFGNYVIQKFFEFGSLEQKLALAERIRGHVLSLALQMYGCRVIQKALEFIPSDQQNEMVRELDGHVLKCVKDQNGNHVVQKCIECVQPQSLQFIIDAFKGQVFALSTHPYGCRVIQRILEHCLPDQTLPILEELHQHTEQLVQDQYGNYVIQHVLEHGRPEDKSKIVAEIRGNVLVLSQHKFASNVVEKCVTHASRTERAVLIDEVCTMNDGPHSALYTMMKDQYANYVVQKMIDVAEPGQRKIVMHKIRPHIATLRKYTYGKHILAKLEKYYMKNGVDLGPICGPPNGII
# Chain of UniProt Q96RV3 (Q96RV3 whole entry, looked up): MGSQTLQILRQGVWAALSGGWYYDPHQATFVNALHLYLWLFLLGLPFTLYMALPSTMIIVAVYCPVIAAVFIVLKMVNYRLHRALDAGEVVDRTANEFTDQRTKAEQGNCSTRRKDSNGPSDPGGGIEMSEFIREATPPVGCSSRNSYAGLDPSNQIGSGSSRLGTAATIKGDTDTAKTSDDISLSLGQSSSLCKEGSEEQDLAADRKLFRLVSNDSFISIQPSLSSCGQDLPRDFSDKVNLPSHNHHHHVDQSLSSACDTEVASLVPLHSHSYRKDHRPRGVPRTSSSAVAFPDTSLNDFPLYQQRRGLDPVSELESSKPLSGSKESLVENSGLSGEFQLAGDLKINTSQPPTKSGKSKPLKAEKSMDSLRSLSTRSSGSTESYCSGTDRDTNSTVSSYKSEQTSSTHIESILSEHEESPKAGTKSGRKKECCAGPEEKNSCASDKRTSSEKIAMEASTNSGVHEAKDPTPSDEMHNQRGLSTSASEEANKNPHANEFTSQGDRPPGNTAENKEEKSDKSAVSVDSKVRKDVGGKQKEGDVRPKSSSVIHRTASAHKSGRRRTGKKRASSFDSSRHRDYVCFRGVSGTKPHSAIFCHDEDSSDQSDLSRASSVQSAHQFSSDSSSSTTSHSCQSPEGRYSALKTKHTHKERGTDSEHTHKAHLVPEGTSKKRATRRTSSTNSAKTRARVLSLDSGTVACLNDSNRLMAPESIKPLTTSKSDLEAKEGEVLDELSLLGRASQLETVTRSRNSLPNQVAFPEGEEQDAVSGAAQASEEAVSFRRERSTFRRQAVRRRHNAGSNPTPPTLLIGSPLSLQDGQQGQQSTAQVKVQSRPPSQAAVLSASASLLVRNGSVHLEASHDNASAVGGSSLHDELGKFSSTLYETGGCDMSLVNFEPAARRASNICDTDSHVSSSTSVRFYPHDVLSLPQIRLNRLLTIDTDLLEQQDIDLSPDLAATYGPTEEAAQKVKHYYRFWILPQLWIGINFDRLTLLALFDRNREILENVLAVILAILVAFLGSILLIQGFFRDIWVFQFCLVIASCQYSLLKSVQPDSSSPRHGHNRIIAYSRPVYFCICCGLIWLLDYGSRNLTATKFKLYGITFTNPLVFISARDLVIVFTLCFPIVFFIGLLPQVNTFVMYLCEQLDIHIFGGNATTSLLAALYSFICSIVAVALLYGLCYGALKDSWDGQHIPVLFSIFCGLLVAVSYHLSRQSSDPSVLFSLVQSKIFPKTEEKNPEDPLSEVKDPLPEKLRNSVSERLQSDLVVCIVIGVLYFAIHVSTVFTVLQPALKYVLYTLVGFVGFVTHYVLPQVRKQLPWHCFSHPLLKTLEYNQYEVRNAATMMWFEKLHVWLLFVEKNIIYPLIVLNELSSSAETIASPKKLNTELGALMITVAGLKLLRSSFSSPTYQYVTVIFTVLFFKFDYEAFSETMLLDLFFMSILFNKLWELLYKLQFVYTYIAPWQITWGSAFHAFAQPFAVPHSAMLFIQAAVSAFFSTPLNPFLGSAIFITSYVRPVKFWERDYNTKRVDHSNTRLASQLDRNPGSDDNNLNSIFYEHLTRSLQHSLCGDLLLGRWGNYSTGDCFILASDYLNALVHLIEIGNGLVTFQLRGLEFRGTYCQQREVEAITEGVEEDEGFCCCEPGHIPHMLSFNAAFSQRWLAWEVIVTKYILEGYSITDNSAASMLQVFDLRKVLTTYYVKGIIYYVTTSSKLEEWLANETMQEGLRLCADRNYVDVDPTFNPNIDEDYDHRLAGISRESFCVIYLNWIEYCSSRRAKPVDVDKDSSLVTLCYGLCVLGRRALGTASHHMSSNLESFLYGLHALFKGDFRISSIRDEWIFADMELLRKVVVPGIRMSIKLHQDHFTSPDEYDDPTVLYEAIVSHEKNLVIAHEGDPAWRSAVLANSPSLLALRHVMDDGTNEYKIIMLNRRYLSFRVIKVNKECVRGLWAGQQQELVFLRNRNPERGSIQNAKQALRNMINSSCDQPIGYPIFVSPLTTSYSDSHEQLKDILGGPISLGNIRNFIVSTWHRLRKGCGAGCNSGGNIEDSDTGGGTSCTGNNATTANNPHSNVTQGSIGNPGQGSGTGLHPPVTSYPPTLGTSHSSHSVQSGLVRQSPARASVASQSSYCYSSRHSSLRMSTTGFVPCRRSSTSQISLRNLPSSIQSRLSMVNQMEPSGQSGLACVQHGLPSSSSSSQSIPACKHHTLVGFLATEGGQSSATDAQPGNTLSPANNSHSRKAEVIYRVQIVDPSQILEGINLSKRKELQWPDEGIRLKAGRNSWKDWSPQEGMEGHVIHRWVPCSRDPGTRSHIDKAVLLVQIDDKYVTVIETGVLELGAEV
# Chain of UniProt Q9BZL4 (Q9BZL4 whole entry, looked up): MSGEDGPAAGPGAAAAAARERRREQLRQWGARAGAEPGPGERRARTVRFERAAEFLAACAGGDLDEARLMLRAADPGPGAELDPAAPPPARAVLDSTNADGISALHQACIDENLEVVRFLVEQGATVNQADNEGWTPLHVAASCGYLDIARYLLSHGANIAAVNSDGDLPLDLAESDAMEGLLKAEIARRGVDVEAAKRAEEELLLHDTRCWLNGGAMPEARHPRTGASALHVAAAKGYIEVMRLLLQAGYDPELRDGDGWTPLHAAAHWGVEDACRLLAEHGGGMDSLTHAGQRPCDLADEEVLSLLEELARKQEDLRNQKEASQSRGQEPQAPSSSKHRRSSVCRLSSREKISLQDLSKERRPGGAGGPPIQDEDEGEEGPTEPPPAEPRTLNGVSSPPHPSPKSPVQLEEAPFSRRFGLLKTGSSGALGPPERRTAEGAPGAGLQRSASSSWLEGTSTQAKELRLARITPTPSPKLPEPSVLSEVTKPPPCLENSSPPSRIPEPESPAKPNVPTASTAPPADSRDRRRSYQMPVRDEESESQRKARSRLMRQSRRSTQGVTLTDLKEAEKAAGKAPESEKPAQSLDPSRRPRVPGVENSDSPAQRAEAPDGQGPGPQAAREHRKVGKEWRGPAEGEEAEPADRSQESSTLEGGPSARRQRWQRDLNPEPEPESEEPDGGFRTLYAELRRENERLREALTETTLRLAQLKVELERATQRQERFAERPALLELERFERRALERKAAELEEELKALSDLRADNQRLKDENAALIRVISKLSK
# Chain of UniProt Q9H307 (Q9H307 whole entry, looked up): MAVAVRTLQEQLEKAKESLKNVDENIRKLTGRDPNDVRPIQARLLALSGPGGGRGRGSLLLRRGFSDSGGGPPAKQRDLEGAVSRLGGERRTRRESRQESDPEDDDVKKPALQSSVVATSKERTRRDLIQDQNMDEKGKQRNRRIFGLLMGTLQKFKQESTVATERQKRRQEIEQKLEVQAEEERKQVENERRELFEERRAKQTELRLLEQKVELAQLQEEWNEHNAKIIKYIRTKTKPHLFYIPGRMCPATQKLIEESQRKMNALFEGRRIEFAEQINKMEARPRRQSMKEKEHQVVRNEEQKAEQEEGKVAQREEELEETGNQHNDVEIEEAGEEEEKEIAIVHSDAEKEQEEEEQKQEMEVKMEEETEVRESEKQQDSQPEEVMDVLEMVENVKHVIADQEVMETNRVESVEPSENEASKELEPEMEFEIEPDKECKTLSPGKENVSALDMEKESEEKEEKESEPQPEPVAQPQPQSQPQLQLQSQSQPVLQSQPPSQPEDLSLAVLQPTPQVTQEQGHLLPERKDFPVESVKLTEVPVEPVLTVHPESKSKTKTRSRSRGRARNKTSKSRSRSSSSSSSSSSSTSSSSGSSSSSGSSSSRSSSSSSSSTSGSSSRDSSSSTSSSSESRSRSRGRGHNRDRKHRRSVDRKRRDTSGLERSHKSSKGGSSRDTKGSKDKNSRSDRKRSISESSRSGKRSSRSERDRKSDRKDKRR
Target,log2 fold change [1],log2 fold change [2],log2 fold change [3],log2 fold change [4],log2 fold change [5]
PNN (UniProt Q9H307),0.084,0.021,0.012,–,–
PCF11 (UniProt O94913),-0.319,-0.02,0.006,0.068,–
PSD3 (UniProt Q9NYI0),–,0.045,-0.028,0.052,–
PPP1R12C (UniProt Q9BZL4),-0.16,–,–,0.05,0.053
PSMC1 (UniProt G3V4X1),–,-0.021,0.112,–,–
PUM1 (UniProt Q14671),–,0.116,-0.094,–,0.059
PHC3 isoform 7 (UniProt Q8NDX5),-0.023,-0.025,-0.075,–,–
PEX5 isoform 4 (UniProt P50542),–,-0.147,0.006,0.043,0.059
PDE4DIP (UniProt E9PS60),–,0.013,-0.069,-0.209,–
PSMD8 (UniProt K7EK21),–,-0.11,0.188,–,–
PTP4A3 (UniProt O75365),0.037,–,–,0.391,–
PCNX1 (UniProt Q96RV3),0.064,–,–,0.103,-0.122
PCBP2 (UniProt F8VZX2),-0.1,-0.107,0.019,–,–
PIAS4 (UniProt Q8N2W9),–,–,–,–,0.129
